Assay results from PubChem BioAssay (EPA / NIEHS).
The source made the active and inactive calls. The calls were made as follows: active = hit-call score of the fitted dose curve at least 0.9, where 1 is the maximum; inactive = score below 0.9.

Read-out: Monokine induced gamma interferon (MIG), CXCL9 (gene 4283)
Experiment: BSK_SAg_MIG: BioMAP Diversity Plus: SAg Assay for Monokine induced gamma interferon (MIG) Biomarker Activity (AID 2283092)
Settings: primary human HUVEC with PBMC; actives raise or lower the signal
Experimental: BSK_SAg is a cell-based, multiplexed-readout assay that uses umbilical vein endothelium and peripheral blood mononuclear cells, a human vascular primary cell co-culture, with measurements taken at 24 hours after chemical dosing in a 96-well plate.BSK_SAg_MIG is an assay component measured in the BSK_SAg assay. It measures MIG antibody related to regulation of gene expression using ELISA technology.Data from the assay component BSK_SAg_MIG was analyzed into 1 assay endpoint. This assay endpoint, BSK_SAg_MIG, was analyzed with bidirectional fitting relative to DMSO as the negative control and baseline of activity. Using a type of binding reporter, gain or loss-of-signal activity can be used to understand changes in the signaling as they relate to the gene CXCL9. Furthermore, this assay endpoint can be referred to as a primary readout, because this assay has produced multiple assay endpoints where this one serves a signaling function. To generalize the intended target to other relatable targets, this assay endpoint is annotated to the cytokine intended target family, where the subfamily is chemotactic factor.
The levels of cell surface (or secreted, indicated by the prefix "s") biomarker endpoints were measured by ELISA. Overt cytotoxicity to cells in confluent adherent cultures (all systems other than the BT system) was assessed by measuring total protein levels using sulforhodamine B (SRB) staining in parallel cultures at the time of biomarker measurements, indicated as SRB endpoints. For proliferation assays for adherent cell types, individual cell types are cultured at sub-confluence and relative cell numbers quantified by SRB staining at time points optimized for each system (48 h: 3C and CASM3C systems; 72 h: BT and HDF3CGF systems; 96 h: SAg system). SRB was performed by staining cells with 0.1% SRB after fixation with 10% TCA and reading wells at 560 nm.Viability and proliferation of PBMC (T cells) was quantified by Alamar Blue reduction for the SAg and BT systems. For PBMC viability (referred to as PBMC Cytotoxicity within the assay endpoint names), cells were plated (75,000/well in a 96-well plate) and then chemical samples added for 1 h before addition of activators, SEB and TSST-1 (20 ng/mL final concentration each). Cells were incubated for 90 h. Then, Alamar Blue (20 uL/well) (Invitrogen, Cat DAL1100) was added for 6 h, and the plates were read with a fluorescence microplate reader at 546/580 nm (excitation/emission). For PBMC proliferation, cells were plated and activated as above but incubated for only 16 h prior to addition of Alamar Blue. Plates were read after 6 h.

SMILES	outcome	AC50
COCCOCCO	inactive	–
O=S1(=O)OCC2C(CO1)C1(Cl)C(Cl)=C(Cl)C2(Cl)C1(Cl)Cl (stereo not given)	inactive	–
N#Cc1c(-c2ccc(Cl)cc2)[nH]c(C(F)(F)F)c1Br	–	2.85 µM (active)
Cc1ccc(O)cc1C	inactive	–
Cc1c([N+](=O)[O-])cc2c(c1[N+](=O)[O-])C(C)(C)CC2(C)C	inactive	–
CCOP(=S)(NC(C)C)Oc1ccccc1C(=O)OC(C)C (stereo not given)	inactive	–
Nc1ccc([N+](=O)[O-])cc1Cl	inactive	–
O=C(O)C(Cl)Cl	inactive	–
CN(C)C(=O)Cl	inactive	–
c1cc2c3c(cccc3c1)CC2	inactive	–
COP(=O)(O)OC	inactive	–
CCOC(=O)c1ccccc1C(=O)OCC	inactive	–
O=c1ssc(Cl)c1Cl	–	9 µM (active)
CCCCN(CCCC)SN(C)C(=O)Oc1cccc2c1OC(C)(C)C2	–	32.1 µM (active)
CCCCCCCc1ccc(O)cc1	–	37.2 µM (active)
O=P(Oc1ccccc1)(Oc1ccccc1)Oc1ccccc1	–	31.3 µM (active)
CCOP(=S)(OCC)SCSc1ccc(Cl)cc1	inactive	–
ClC(Cl)=C(c1ccc(Cl)cc1)c1ccccc1Cl	–	20 µM (active)
CCOP(=S)(Oc1ccc([N+](=O)[O-])cc1)c1ccccc1 (stereo not given)	inactive	–
O=[N+]([O-])c1ccccc1	inactive	–

SMILES	outcome	AC50
CCNc1nc(Cl)nc(NC(C)(C)C)n1	inactive	–
COP(N)(=S)OC	inactive	–
ClC(Cl)(Cl)c1ccccc1	inactive	–
CCOP(=S)(OCC)SCn1nnc2ccccc2c1=O	inactive	–
[N-]=[N+]=[N-]	inactive	–
CSC(C)(C)C=NO	inactive	–
CC(Cc1ccc(OCC(=O)O)cc1)NCC(O)c1csc(C(F)(F)F)n1 (stereo not given)	inactive	–
CCOP(=S)(OCC)SCS(=O)(=O)CC	inactive	–
c1nc[nH]n1	inactive	–
CCCCC(CC)COP(=O)(Oc1ccccc1)Oc1ccccc1 (stereo not given)	inactive	–
O=S(=O)(F)C(F)(F)C(F)(F)C(F)(F)C(F)(F)C(F)(F)C(F)(F)C(F)(F)C(F)(F)F	inactive	–
CCCN(CCC)c1c([N+](=O)[O-])cc(C(C)C)cc1[N+](=O)[O-]	inactive	–
c1ccc(OP(Oc2ccccc2)Oc2ccccc2)cc1	inactive	–
Nc1ccc2ccccc2c1	inactive	–
CCOP(=S)(OCC)SCSCC	inactive	–
O=C(O)C(F)(F)C(F)(F)C(=O)O	inactive	–
O=P1(N(CCCl)CCCl)NCCCO1 (stereo not given)	inactive	–
CCC(C)(C)c1ccc(O)cc1	inactive	–
O=C(O)C(F)(OC(F)(F)C(F)(F)C(F)(F)F)C(F)(F)F (stereo not given)	inactive	–
CCOS(=O)(=O)OCC	inactive	–
